KB-V1 cytotox – kills drug-selected multidrug resistant KB-V1 cells | KB-V1 MDR cells viability, CellTiter-Glo, 72 h | Potency, µM (titrated, usually from 46.1 µM), hits mostly cytotoxic | 400,000 compounds, 3.4% hits | AID 1347076; also: potency is read from the fitted curve at half-maximal effect; % is scaled to controls: 0 for no effect and ±100 for the full control effect; nearly all actives have a fitted effect of over 60% in size
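KB-V1, DMEM (no phenol red) + 10% FBS; cpd pin-transferred, titration series; 72 h, 37 degrees C; CellTiter-Glo, luminescence. Data normalized, curve-fit.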
SW480 rereplic – induces DNA re-replication in SW480 colon adenocarcinoma cells; Potency, µM (doses to about 46.1 µM), for inactives: at the top dose re-replication activation, usual class: activators; SW480 DNA re-replication, Hoechst DNA content imaging, 48 h; 340,000 compounds, 1.8% hits; also: potency is read from the fitted curve at half-maximal effect; % of control where 0% means no effect; nearly all actives have a fitted effect of over 55% in size
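Cells (250 per well) received 23 nL compound or DMSO by pin tool and were kept 48 hr at 37 C, 5% CO2. Nuclei were then stained with Hoechst for 40 min and scanned for DNA content.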
ASM inhibitor – inhibitors of human secretory acid sphingomyelinase; AID 504937; 340,000 compounds, 0.006% hits; placental ASM, HMU-PC fluorogenic substrate, 60 min; Potency, µM (top dose mostly 57.5 µM), without a hit: at the highest dose activity change, negative = inhibition, most hits filed as inhibitors; also: potency is read from the fitted curve at half-maximal effect
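Fluorogenic HMU-PC substrate (9 uM final) is turned over by placental ASM in 60 min at 37 C after a 10 min compound preincubation. Reaction ended by alkaline stop (pH 10), with fluorescence read at 386/447 nm.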
MCF10A rereplic – DNA re-replication induction in MCF 10a cells; 350,000 compounds, 2.9% hits; MCF 10A DNA re-replication, Hoechst nuclear intensity, 48 h; Potency, µM (titrated, usually from 46.1 µM), for the others: at the highest dose activity, positive = re-replication, actives largely listed as activators; AID 624296; also: potency is read from the fitted curve at half-maximal effect; % of control where 0% means no effect; nearly all actives have a fitted effect of over 50% in size
Giardia kill – Giardia lamblia killing | Giardia lamblia trophozoite viability | activity change, % at 7.66 µM, hits read low | 340,000 compounds, 0.15% hits | AID 540267; in the data active = activity change below about -80%; inconclusive = between about -30% and that limit;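 also: parasites exposed to compound for two days anaerobically before the ATP read; % is scaled to controls: 0 for no effect and ±100 for the full control effect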
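Media and compound were dispensed first, then trophozoites at 100 cells/well; plates sat 48 hrs at 37 deg C without oxygen before ATP luminescence reagent was added and read after 15-30 min at room temperature.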
KB-3-1 tox – kills parental KB-3-1 adenocarcinoma cells | KB-3-1 viability, CellTiter-Glo ATP luminescence, 72 h | Potency, µM (doses to about 46.1 µM), most hits filed as cytotoxic | 400,000 compounds, 1.4% hits | AID 1347075; also: potency is read from the fitted curve at half-maximal effect; % is scaled to controls: 0 for no effect and ±100 for the full control effect; nearly all actives have a fitted effect of over 60% in size
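Luminescent ATP read-out (CellTiter-Glo) measures survival of drug-naive KB-3-1 cells after 72 h compound exposure at 37 °C. Titration series was screened from lowest to highest concentration, with DMSO vehicle plates as background controls.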
The depositor's hits bear a star; i = inactive; u = inconclusive; x = not tested or not shown. The list is not random: actives were taken first. Their share in the collection is about 6.9%. Unless noted, calls follow the shape of the dose curve; as a rule, active = well fitted curve in the direction sought with a large enough effect; inconclusive = small, poorly fitted or top-dose-only effect, or another doubt; inactive = no such curve, though single readings can be large; an effect the other way counts as inactive or inconclusive.

SMILES	KB-V1 cytotox	SW480 rereplic	ASM inhibitor	MCF10A rereplic	Giardia kill	KB-3-1 tox
O=C(Nc1ccccc1C(=O)Nc1ccccn1)c1cccc([N+](=O)[O-])c1	i	11%	-4%	3.7µM*	7	i
CCOc1cc(-c2c(C)c(CC)nc(N)c2C#N)ccc1O	18µM*	17%	-3%	u	-3	u
O=C(Nc1ccccc1)c1nn(-c2ccccc2)c(=O)cc1C(F)(F)F	i	-5%	-3%	-1%	-3	i
CC(C)Cn1c(SCc2nc3ccccc3c(=O)[nH]2)nc2ccccc2c1=O	i	u	-1%	11µM*	13	i
COc1ccc(C)cc1NS(=O)(=O)c1ccc(NC(=O)CN(c2cc([N+](=O)[O-])ccc2C)S(C)(=O)=O)cc1	i	u	-18%	22%	11	i
Cc1ccc(S(=O)(=O)CC(=O)Nc2ccccn2)cc1	i	-8%	-1%	5%	1	i
CC(=O)Oc1ccccc1Cn1c(C)c(C(=O)NCc2cccc(Cl)c2)sc1=O	u	x	x	x	x	i
CCn1nnnc1Sc1nc(C)nc2scc(-c3ccccc3)c12	i	x	x	x	x	13µM*
Cc1ccc(CNC(=O)Nc2ccccc2)n1C	i	11%	-2%	-4%	0	i
COC(CN(C)C(C(=O)NC1CCCCC1)c1ccccc1)OC (centres undefined)	u	2%	0%	6%	2	i
COC(=O)c1cc(OC)c(OC)cc1NC(=O)C(C)Sc1ccc(C)cc1 (centres undefined)	u	15%	-12%	3.7µM*	5	i
COc1ccc(-c2sc(C(=O)c3ccc(Cl)cc3Cl)cc2CC(=O)O)cc1	u	9%	79%	12µM*	0	u
COc1ccccc1N1CCN(C(=O)CCS(=O)(=O)c2cc(Br)cc3c2N(C(=O)C2CC2)CC3)CC1	i	x	x	x	x	i
CC1(C)Oc2ccc3ccc(=O)oc3c2/C(=C/Nc2cccc(O)c2)C1=O	u	u	-16%	12µM*	3	i
COc1ccccc1-n1cc(-c2ccc(Br)cc2)[nH]c1=S	i	u	1%	14%	-2	i
COc1ccccc1N1CCN(C(=O)c2ccc3[nH]c(C)c(C)c3c2)CC1	4.6µM*	2.3µM*	-5%	u	20	1.6µM*
COc1cc(Nc2ccccc2Cl)c([N+](=O)[O-])nc1[N+](=O)[O-]	i	4.6µM*	-7%	u	-26	i
CC1CCCC(=C\c2ccccc2)/C1=N/O (centres undefined)	i	-1%	0%	1%	-1	i
COc1ccc(CCNc2oc(-c3cccc4ccccc34)nc2P(=O)(OC)OC)cc1OC	12µM*	u	i	u	1	i
CN1CCN(S(=O)(=O)c2cccc(C(=O)N(C)CC(=O)Nc3ccc(F)c(F)c3F)c2)CC1	i	-4%	-3%	u	18	i
Cc1cccc(/C=C(\c2nc3ccccc3[nH]2)S(=O)(=O)c2ccccc2)c1	18µM*	u	1%	5.8µM*	-27	4.1µM*
COc1ccc(Br)c(Cn2c(C)c(C(=O)N(C)Cc3ccc(F)cc3)sc2=O)c1	8.2µM*	x	x	x	x	u
O=C(CCCN1C(=O)/C(=C/c2cccs2)SC1=S)Nc1cccnc1	i	-46%	3%	-28%	6	i
Cc1ccc2nc(C)cc(N/N=C/c3cccc(O)c3)c2c1	i	17%	12%	5%	-16	i
O=C(c1cc(-c2cccc(Cl)c2)nc2ccccc12)N1CCN(c2ccccn2)CC1	u	u	-10%	u	-13	i
CC(C)C(=O)Nc1ccc(-c2nnc(-c3ccccc3)o2)cc1	i	4%	16%	2%	-8	i
CN(C)S(=O)(=O)N1CCN(CC(=O)Nc2cc(Cl)ccc2Cl)CC1	18µM*	6%	-2%	18%	3	i
CN(C)c1ccc(/C=C/c2ccnc3ccc4ccccc4c23)cc1	i	x	x	x	x	1.6µM*
CN(C)c1ccc(CNC(=O)c2ccc3c(c2)N(C)C(=O)C2CCCCN32)cc1 (centres undefined)	i	x	x	x	x	i
COc1ccc(CNC(=O)c2cccc(C)c2[N+](=O)[O-])cc1	23µM*	-49%	2%	-42%	-15	i

Source: PubChem BioAssay
